This is part of a sample that, as a whole, favours compounds with a hit. Of some 83,000 tested, about 20% had one in any assay.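 48-hour exposure, single concentration, 96-well plates; percent growth endpoint where 0 means no net growth. Active: below 10.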 Unmarked numbers belong to inactive results. Calls of active or inactive are those of the source.
Tests used:
Assay in all cases: NCI-60 one-dose screen, 48 h (100 = growth as untreated, 0 = no growth, -100 = all killed)
SR leukemia = settings: 10 µM unless noted
RPMI-8226 leukemia = settings: 10 µM unless noted
OVCAR-8 ovarian = settings: 10 µM unless noted
OVCAR-5 ovarian = settings: 10 µM unless noted
OVCAR-4 ovarian = settings: 10 µM unless noted
SK-OV-3 ovarian = settings: 10 µM unless noted
IGROV1 ovarian = settings: 10 µM unless noted
OVCAR-3 ovarian = settings: 10 µM unless noted
HS 578T breast = settings: 10 µM
NCI/ADR-RES ovarian = settings: 10 µM unless noted
T-47D breast = settings: 10 µM unless noted
BT-549 breast = settings: 10 µM unless noted
MDA-MB-435 melanoma = settings: 10 µM unless noted
SW-620 colon = settings: 10 µM unless noted
MCF7 breast = settings: 10 µM unless noted
HCT-116 colon = settings: 10 µM unless noted
HCC-2998 colon = settings: 10 µM unless noted
KM12 colon = settings: 10 µM unless noted

Structure (SMILES)	growth (SR leukemia)	growth (RPMI-8226 leukemia)	growth (OVCAR-8 ovarian)	growth (OVCAR-5 ovarian)	growth (OVCAR-4 ovarian)	growth (SK-OV-3 ovarian)	growth (IGROV1 ovarian)	growth (OVCAR-3 ovarian)	growth (HS 578T breast)	growth (NCI/ADR-RES ovarian)	growth (T-47D breast)	growth (BT-549 breast)	growth (MDA-MB-435 melanoma)	growth (SW-620 colon)	growth (MCF7 breast)	growth (HCT-116 colon)	growth (HCC-2998 colon)	growth (KM12 colon)
O=C1CC2(O)CSc3nc(=O)cc(n32)N1 (stereo unspecified)	102%	99%	107%	105%	121%	102%	109%	115%	121%	112%	104%	107%	100%	112%	96%	106%	120%	102%
COc1ccc2[nH]c(C(=O)OCc3ccc4c(Br)cc(Br)c(O)c4n3)cc2c1	2.81% (active)	-24.2% (active)	-27.7% (active)	-48.4% (active)	-44.2% (active)	62.6%	-90.9% (active)	-91.3% (active)	-15.4% (active)	-30.6% (active)	-51.9% (active)	-88.2% (active)	-72.4% (active)	-72.8% (active)	-36.8% (active)	-74.8% (active)	-77.7% (active)	-48.6% (active)
COc1cc2nccc(Oc3ccc(NC(=O)C4(C(=O)Nc5ccc(F)cc5)CC4)cc3)c2cc1Oc1ccc(N)cn1	11.9%	48.5%	47.1%	40%	29.9%	61.3%	-24.1% (active)	49.9%	7.33% (active)	73.8%	5.99% (active)	61.9%	3.34% (active)	36.8%	9.52% (active)	40.7%	72%	3.7% (active)
c1ccc(-c2[nH]c3ccccc3c2-c2ccccc2)cc1	88.6%	32.6%	92%	91.8%	78%	95%	120%	96.1%	106%	95.7%	66.1%	110%	84.6%	88.3%	94.9%	81.2%	114%	92.4%
COc1cccc(CC(C)=C(c2ccc(OCCCN(C)C)cc2)c2ccc(OCCCN(C)C)cc2)c1	-49.1% (active)	-53.9% (active)	-78.7% (active)	-86.5% (active)	-22.2% (active)	-88.6% (active)	-82.6% (active)	-89.9% (active)	-41.4% (active)	-70% (active)	-68.2% (active)	55.3%	-91.7% (active)	-80.1% (active)	-73.6% (active)	-75.6% (active)	-71% (active)	-83% (active)
COc1ccc(-c2n[nH]nc2-c2cc(OC)c3c(c2)OCO3)cc1	-30.8% (active)	9.65% (active)	6.23% (active)	42.7%	51.7%	-6.92% (active)	-17.4% (active)	-14.6% (active)	15%	0.386% (active)	53.7%	15.6%	-74.7% (active)	22.6%	15.9%	5.38% (active)	-3.69% (active)	2.06% (active)
CN=C1C=C/C(=N/N=c2/ccn(O)cc2C)C=C1C	90.5%	77.1%	94.2%	83.2%	97.5%	102%	129%	117%	110%	97.4%	90.1%	107%	102%	98.5%	81%	90.9%	91.7%	109%
CCN(CC)CCCC(C)Nc1cnc(C(=O)Nc2ccc(Cl)c3cccnc23)cn1 (stereo unspecified)	1.42% (active)	2.2% (active)	27.3%	53.3%	51.3%	79.5%	44.2%	-23.7% (active)	51.4%	52.2%	-49.3% (active)	80.1%	-57.8% (active)	0.619% (active)	-2.14% (active)	-52.4% (active)	32.6%	30.3%
CNC(=O)c1cc(Oc2ccc(NC(=O)c3nc(S(C)(=O)=O)n(C)c3-c3ccc(F)cc3)cc2)ccn1	60.2%	55.6%	75.8%	104%	67.1%	58.9%	54.3%	69.6%	76.9%	77.8%	61.5%	80.6%	79.4%	72.1%	79%	64.2%	93.8%	21.9%
CNC(=O)c1cc(Oc2ccc(NC(=O)c3[nH]c(SC)nc3-c3ccc(F)cc3)cc2)ccn1	63.1%	43.8%	69.1%	99.9%	60.8%	34.1%	55%	88.2%	75.7%	67.4%	37%	85.3%	21.2%	90.3%	66.4%	62.9%	96.9%	19.4%
COc1ccc(/C(=C\c2cc(OC)c(OC)c(OC)c2)C(=O)N2CCN(c3ccccc3)CC2)cc1O	87.7%	73.5%	96.8%	101%	98.1%	111%	102%	111%	87.8%	93.9%	87.4%	103%	98.1%	104%	92.5%	106%	98.1%	96.7%
C=CCn1c(C)nc2cc(Nc3nc(Nc4ccc5nc(C)n(CC=C)c5c4)nc4ccccc34)ccc21	106%	98.8%	98.9%	107%	99.5%	104%	102%	108%	100%	101%	96%	106%	108%	106%	92.4%	98.9%	104%	109%
CCN(CC)CCNc1c(C)cc(CO)c(Cl)c1C	104%	105%	90.3%	117%	103%	120%	64.8%	117%	107%	101%	112%	104%	106%	105%	75%	104%	107%	113%
O=C(/C=C/c1cccc([N+](=O)[O-])c1)c1ccc(Nc2nc(N3CCCCC3)nc(N3CCCCC3)n2)cc1	90.6%	7.95% (active)	95.2%	110%	97.6%	97.4%	88.1%	91.5%	103%	103%	78.6%	91.8%	-11.7% (active)	94.2%	19.4%	-34.5% (active)	81.8%	85.5%
Cc1ccc2oc(=O)cc(-c3nc4ccc([N+](=O)[O-])cc4[nH]3)c2c1	83%	30.9%	55.6%	98.3%	31.3%	79.4%	70.6%	43.5%	63.9%	20.9%	25.4%	42.4%	64.6%	78.1%	57.2%	8.52% (active)	67.2%	59.7%
COc1ccc([C@@H]2[C@@H](Oc3ccccc3)C(=O)N2c2cc(OC)c(OC)c(OC)c2)cc1F	5.09% (active)	3.15% (active)	6.55% (active)	19.8%	39%	16.6%	18.5%	1.08% (active)	26%	12.2%	87.4%	1.45% (active)	-27.5% (active)	26.2%	14.1%	2.37% (active)	12.9%	11.7%
N#Cc1c(N)c(C(=O)c2ccc3c(c2)OCCO3)n2c1CCCC2	-20% (active)	4.91% (active)	31.5%	57.9%	81.2%	31.3%	10.8%	-3.73% (active)	36.3%	8.36% (active)	29.2%	52.9%	-48.8% (active)	19.3%	18.1%	18.6%	59.6%	24.1%
